This passage reports growth inhibition, inhibition and outcome results from PubChem BioAssay.

Test [1] is described as follows: antimalarial activity against Dd2 strain (AID 2302;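 active = growth inhibition above 50% at the single 2 µM test dose, taken to imply half-maximal potency below 2 µM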;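 also: 0% = DMSO untreated growth and 100% = chloroquine plus artemisinin killed control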). The note with it: P. falciparum Dd2 in RBCs, LDH growth readout, 72 h; at 2 µM; hits give high values.
The nature of test [2]: HepG2 cytotoxicity, primary screen, cytotoxicity control for P. falciparum antimalarial project, cell-based, ATP luminescence (AID 2303;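 active = inhibition above 50%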;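 also: 0% = DMSO wells and 100% = digitonin-killed cells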). The following applies: HepG2 viability, 24-48 h, at 10 µM, hits give high values.
Test [3] addresses L-lactate dehydrogenase (Plasmodium falciparum (isolate CDC / Honduras)) (UniProt Q27743). Nature of the test: PfLDH activity inhibition – cell lysate, 3D7 strain, counter-screen for P. falciparum growth inhibition project (AID 2304).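 Also: 0% = vehicle and 100% = reference inhibitor.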 The note with it: P. falciparum 3D7 crude extract, LDH APAD/NBT absorbance; at 2 µM; hits give high values. Background: Counterscreens check selectivity or assay interference.

Test [4] is described as follows: inhibition of 3D7 malaria parasite growth – strain 3D7 (AID 2306).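 Also: 0% = DMSO wells and 100% = chloroquine plus artemisinin control wells.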 The note with it: P. falciparum 3D7 erythrocytic growth, LDH absorbance, 72 h; at 2 µM; hits give high values.
The target in test [5] is Calcium-dependent protein kinase 1 (Plasmodium falciparum (isolate 3D7)) (UniProt P62344). Nature of the test: PfCDPK1 kinase inhibitors, biochemical, TCAMS library (AID 1159585; cut-off not given, nearly all actives have IC50 up to about 0.98 µM;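 also: inhibitors leave more ATP so luminescence rises with inhibition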). The note with it: recombinant PfCDPK1, Kinase-Glo ATP depletion luminescence. For orientation: Kinase-Glo measures the ATP left after a reaction by luminescence.
Test [6] concerns the target Plasmodium falciparum protein kinase 6 (PK6, PF3D7_1337100) (UniProt Q8IDW1). Nature of the test: PfPK6 kinase inhibitors, biochemical, TCAMS library (AID 1159586). The following applies: recombinant PfPK6, Kinase-Glo ATP depletion luminescence.
Test [7] concerns the target Protein kinase 7 (PK7), Plasmodium falciparum 3D7 (PF3D7_0213400) (UniProt Q7YTF7). Nature of the test: inhibition of Plasmodium PK7 catalytic activity – biochemical, TCAMS antimalarial set, Kinase-Glo luminescence (AID 1159587). The following applies: recombinant PfPK7, Kinase-Glo ATP depletion luminescence.
Test [8] concerns the target Calcium-dependent protein kinase 4 (Plasmodium falciparum (isolate 3D7)) (UniProt Q8IBS5). In words: PfCDPK4 kinase inhibitors, biochemical, TCAMS library (AID 1159588; cut-off not given, nearly all actives have IC50 up to about 0.91 µM). The note with it: recombinant PfCDPK4, Kinase-Glo ATP depletion luminescence.

Unmarked numbers belong to inactive results. For some of these results: Entries with a potency or affinity are not part of this list. Calls of active or inactive are those of the source. Unless noted, no rule for the calls is given here.

Sequence of Plasmodium falciparum protein kinase 6 (PK6, PF3D7_1337100) (Q8IDW1 1-305): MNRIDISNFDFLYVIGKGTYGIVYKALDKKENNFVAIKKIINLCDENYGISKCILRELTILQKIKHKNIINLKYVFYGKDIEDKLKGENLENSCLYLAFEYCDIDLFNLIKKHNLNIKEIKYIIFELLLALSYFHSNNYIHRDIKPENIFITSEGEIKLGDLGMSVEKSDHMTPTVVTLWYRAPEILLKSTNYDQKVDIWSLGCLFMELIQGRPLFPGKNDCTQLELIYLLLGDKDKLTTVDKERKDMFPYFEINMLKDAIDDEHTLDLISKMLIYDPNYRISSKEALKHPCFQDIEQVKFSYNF
Sequence of Calcium-dependent protein kinase 1 (Plasmodium falciparum (isolate 3D7)) (P62344 whole entry, looked up): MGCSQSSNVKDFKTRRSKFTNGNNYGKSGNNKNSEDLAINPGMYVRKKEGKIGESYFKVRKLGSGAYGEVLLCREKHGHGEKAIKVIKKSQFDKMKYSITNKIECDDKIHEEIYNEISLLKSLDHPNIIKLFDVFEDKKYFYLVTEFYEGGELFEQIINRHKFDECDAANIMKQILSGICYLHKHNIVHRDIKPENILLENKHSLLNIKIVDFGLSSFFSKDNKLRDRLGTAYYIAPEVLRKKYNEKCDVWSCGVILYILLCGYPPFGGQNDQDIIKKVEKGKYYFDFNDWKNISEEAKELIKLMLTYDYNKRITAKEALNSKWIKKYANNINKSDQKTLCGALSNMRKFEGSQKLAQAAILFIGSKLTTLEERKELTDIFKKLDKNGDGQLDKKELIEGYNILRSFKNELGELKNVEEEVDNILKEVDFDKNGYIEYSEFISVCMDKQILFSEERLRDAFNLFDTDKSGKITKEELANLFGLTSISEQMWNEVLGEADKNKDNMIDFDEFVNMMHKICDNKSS
Sequence of L-lactate dehydrogenase (Plasmodium falciparum (isolate CDC / Honduras)) (Q27743 whole entry, looked up): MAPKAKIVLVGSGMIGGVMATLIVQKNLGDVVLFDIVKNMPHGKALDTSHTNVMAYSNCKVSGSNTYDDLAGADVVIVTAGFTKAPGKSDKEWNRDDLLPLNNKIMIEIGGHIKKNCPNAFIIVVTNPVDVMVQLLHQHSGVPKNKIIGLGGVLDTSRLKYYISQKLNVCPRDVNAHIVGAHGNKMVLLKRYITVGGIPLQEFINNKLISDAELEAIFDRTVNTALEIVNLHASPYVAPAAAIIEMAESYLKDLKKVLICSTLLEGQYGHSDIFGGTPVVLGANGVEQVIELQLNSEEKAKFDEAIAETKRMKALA
Sequence of Protein kinase 7 (PK7), Plasmodium falciparum 3D7 (PF3D7_0213400) (Q7YTF7 1-343): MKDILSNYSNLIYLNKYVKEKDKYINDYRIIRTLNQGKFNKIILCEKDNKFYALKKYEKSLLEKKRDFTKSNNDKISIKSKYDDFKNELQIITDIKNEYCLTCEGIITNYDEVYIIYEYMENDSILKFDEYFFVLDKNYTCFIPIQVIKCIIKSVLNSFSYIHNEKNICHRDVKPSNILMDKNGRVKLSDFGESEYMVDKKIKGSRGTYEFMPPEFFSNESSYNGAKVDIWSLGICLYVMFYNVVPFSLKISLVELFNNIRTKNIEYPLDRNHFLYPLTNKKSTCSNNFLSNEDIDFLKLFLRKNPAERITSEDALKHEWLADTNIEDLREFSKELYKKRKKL
Sequence of Calcium-dependent protein kinase 4 (Plasmodium falciparum (isolate 3D7)) (Q8IBS5 whole entry, looked up): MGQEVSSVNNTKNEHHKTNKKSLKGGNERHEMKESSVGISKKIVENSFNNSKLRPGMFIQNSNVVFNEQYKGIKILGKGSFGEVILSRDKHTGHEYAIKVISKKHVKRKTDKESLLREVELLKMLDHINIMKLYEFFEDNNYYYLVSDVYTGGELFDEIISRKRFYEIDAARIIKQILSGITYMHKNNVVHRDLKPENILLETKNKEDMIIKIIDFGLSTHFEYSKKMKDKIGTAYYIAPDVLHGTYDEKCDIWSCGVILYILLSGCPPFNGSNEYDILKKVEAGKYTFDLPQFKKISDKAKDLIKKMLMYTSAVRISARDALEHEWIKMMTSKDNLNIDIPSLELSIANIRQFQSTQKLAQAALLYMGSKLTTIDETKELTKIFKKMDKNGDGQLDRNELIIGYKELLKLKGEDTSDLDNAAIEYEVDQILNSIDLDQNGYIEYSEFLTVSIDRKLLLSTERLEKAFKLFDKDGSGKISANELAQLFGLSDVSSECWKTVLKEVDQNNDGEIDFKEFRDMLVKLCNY

Turning to `O=C(Nc1cccc(CN2CCCN(Cc3cccc(Cl)c3)CC2)c1)c1ccc(-c2ccccc2)cc1`, the growth inhibition is 14% in test [1] and 86% (active) in test [4]. The inhibition (commonly the change of the read-out against control, counted positive when it falls) in test [2] was 44%; in test [3], 1%. The outcome in test [5], in test [6], in test [7] and in test [8] was inactive.

Take `Cc1cc(N[C@@H](Cc2ccccc2)C(=O)NCCOc2ccccc2)nc(NCC2CCCCC2)n1`: the figures for the growth inhibition in test [1] and in test [4] were 75% (active) and 100% (active), respectively. The values for the inhibition in test [2] and in test [3] were 30% and -1%, respectively. The outcome in test [5], in test [6], in test [7] and in test [8] was inactive.

`Cc1cc(N2CCN(C)CC2)nc2ccc(NC(=O)Cc3cccc(C(F)(F)F)c3)cc12`: the growth inhibition in test [1] is 51% (active); in test [4] it was 99% (active). The inhibition was 26% in test [2] and 3% in test [3]. Besides, the result in test [5], in test [6], in test [7] and in test [8] was inactive.

Regarding `Cc1ccc(Nc2nc(C)cc(Nc3cccc(C#N)c3)n2)cc1`, the growth inhibition in test [1] is 96% (active); in test [4], 101% (active). For the same compound, the inhibition in test [2] was 14%; in test [3], 4%. In addition, the outcome in test [5], in test [6], in test [7] and in test [8] was inactive.

As to `O=C(COc1ccc(C(=O)c2ccccc2)cc1)Nc1nccs1`, the growth inhibition is 18% in test [1] and 94% (active) in test [4]. The inhibition in test [2] was 0%; in test [3], 2%. In addition, the result in test [5], in test [6], in test [7] and in test [8] was inactive.

On to `COc1cc(Cc2cnc(N)nc2N)cc(OC)c1OCCCCCN1C(=O)c2ccccc2C1=O`, for which the growth inhibition was 4% in test [1] and 97% (active) in test [4]. Moreover, the inhibition is 5% in test [2] and 3% in test [3]. Further, the outcome in test [5], in test [6], in test [7] and in test [8] was inactive.

For the compound `CCOc1ccc(OCC(=O)Nc2nc(-c3ccc(OC)cc3)c(C)s2)cc1`, the figures for the growth inhibition in test [1] and in test [4] were 98% (active) and 99% (active), respectively. Further, the values for the inhibition in test [2] and in test [3] were -7% and -8%, respectively. For the same compound, the result in test [5], in test [6], in test [7] and in test [8] was inactive.

As for `COc1cccc2cc(C(=O)N[C@@H](CC(C)C)C(=O)N[C@H](/C=N/N3CCOC3=O)Cc3ccccc3)oc12`, the growth inhibition in test [1] was 70% (active); in test [4], 96% (active). Besides, the inhibition was 6% in test [2] and -1% in test [3]. Moreover, the outcome in test [5], in test [6], in test [7] and in test [8] was inactive.

Regarding `O=S(=O)(Nc1cccc(CCN2CCC(N3CCCCC3)CC2)c1)c1ccc(-c2ccccc2)cc1`, the figures for the growth inhibition in test [1] and in test [4] were 49% and 100% (active), respectively. In addition, the inhibition in test [2] is 76% (active); in test [3], 1%. The outcome in test [5], in test [6], in test [7] and in test [8] was inactive.

For the compound `CC(C)CNCc1ccc(-c2cccc(CN(C(=O)NCCc3ccccc3)C3CCN(Cc4ccccc4)CC3)c2)cc1`, the growth inhibition was 94% (active) in test [1] and 100% (active) in test [4]. Moreover, the figures for the inhibition in test [2] and in test [3] were 91% (active) and -1%, respectively. Also, the result in test [5], in test [6], in test [7] and in test [8] was inactive.

For `COc1ccc(-c2csc(C(=O)NC3CCC(N4CCC(c5ccccc5C)CC4)CC3)c2)cc1` (stereo not given), the growth inhibition in test [1] was 99% (active); in test [4] it was 101% (active). For the same compound, the inhibition in test [2] was 64% (active); in test [3] it was -1%. Further, the result in test [5], in test [6], in test [7] and in test [8] was inactive.

In the case of `COc1ccc2nccc([C@@H](O)CN3CCC(NCCOc4ccc(F)cc4F)CC3)c2c1`, the figures for the growth inhibition in test [1] and in test [4] were 68% (active) and 101% (active), respectively. For the same compound, the inhibition in test [2] was 13%; in test [3], -5%. For the same compound, the result in test [5], in test [6], in test [7] and in test [8] was inactive.

For `O=C(NCCCN1CCOCC1)c1ccc(-c2cccc(NC(=O)c3ccc(Cl)c(Cl)c3)c2)cc1`, the growth inhibition in test [1] was 68% (active); in test [4], 100% (active). Also, the inhibition in test [2] and in test [3] was 3% throughout. Also, the outcome in test [5], in test [6], in test [7] and in test [8] was inactive.

Turning to `COc1ccc(-c2cccc(CNC3CCN(C)CC3)c2)cc1S(=O)(=O)NCc1ccccc1`, the growth inhibition in test [1] was 22%; in test [4], 90% (active). Besides, the inhibition is 18% in test [2] and -5% in test [3]. Also, the outcome in test [5], in test [6], in test [7] and in test [8] was inactive.

Regarding `N#Cc1cccc(NC(=O)Nc2cccc(-c3ccc(-c4nc5ccc(C(F)(F)F)cc5[nH]4)cc3)c2)c1`, the figures for the growth inhibition in test [1] and in test [4] were 99% (active) and 102% (active), respectively. The inhibition is 54% (active) in test [2] and -8% in test [3]. Besides, the outcome in test [5], in test [6], in test [7] and in test [8] was inactive.

For the compound `C[C@H](NC(=O)C1CCCC1)C(=O)Nc1ccc(-c2ccc(-c3nc4ccc(C(F)(F)F)cc4[nH]3)cc2)cc1`, the growth inhibition in test [1] was 70% (active); in test [4], 99% (active). Besides, the inhibition is 34% in test [2] and -4% in test [3]. In addition, the outcome in test [5], in test [6], in test [7] and in test [8] was inactive.

Consider `CC(C)N1CCC(N(Cc2ccc(-c3ccc(C(F)(F)F)cc3)cc2)C(=O)Cn2c(SCc3cccc(F)c3F)nc(=O)c3ccccc32)CC1`, for which the figures for the growth inhibition in test [1] and in test [4] were 75% (active) and 91% (active), respectively. The inhibition in test [2] is 74% (active); in test [3] it was -4%. For the same compound, the result in test [5], in test [6], in test [7] and in test [8] was inactive.

`O=c1cc(NCCCNCc2ccc(Cl)c(Cl)c2)[nH]c2ccc(Oc3ccccc3)cc12`: the results for the growth inhibition in test [1] and in test [4] were 29% and 92% (active), respectively. Moreover, the inhibition was 1% in test [2] and 2% in test [3]. Besides, the outcome in test [5], in test [6], in test [7] and in test [8] was inactive.

As to `CCc1ccc(O)c(-c2cc(C(=O)Nc3cccnc3)[nH]n2)c1`, the growth inhibition in test [1] is 99% (active); in test [4], 98% (active). The inhibition was -4% in test [2] and -7% in test [3]. The outcome in test [5], in test [6], in test [7] and in test [8] was inactive.

Consider `Cc1c(CN2CCCCC2)cccc1OCCCNc1nc(NCCc2ccc(O)cc2)nc(N2CCNCC2)n1`, for which the growth inhibition is 23% in test [1] and 101% (active) in test [4]. Besides, the values for the inhibition in test [2] and in test [3] were 26% and 3%, respectively. Also, the outcome in test [5], in test [6], in test [7] and in test [8] was inactive.
